# Results taken from PubChem BioAssay (NCATS).
# Inconclusive results are not listed. Unmarked numbers belong to inactive results. Active and inactive are the calls of the source. Calls come from the whole dose curve; as a rule, active = well fitted cell-killing curve with a large enough effect; inconclusive = small, poorly fitted or top-dose-only effect; inactive = no such curve, though single readings can be large or run the other way.
# Test: qHTS of pediatric cancer cell lines to identify multiple opportunities for drug repurposing: Primary screen for OHS-50 cells (AID 1347103); note: nearly all actives have a fitted effect of over 40% in size;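 for activity change, negative = cytotoxic: plate controls were DMSO neutral control for no effect and bortezomib positive control for full effect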
# Details: OHS-50 osteosarcoma viability, CellTiter-Glo luminescence, 48 h; series mostly up to 57.3 µM; activity change, negative = cytotoxic: at the top concentration
# How it was run: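 Cells (500-1,000/well) rested 5 h, then received compounds for 48 h; metabolically active cells were measured by CellTiter-Glo luminescence. Final concentrations spanned up to 46 µM (MIPE, 11-point) or 0.59 nM-46 µM (NPC, 8-point) in primary screens, 11-point in follow-ups.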
# Potency is the fitted concentration of half-maximal effect.
Compound,"activity change, negative = cytotoxic",Potency
Nc1cc(=O)[nH]c(N)n1,14.2%,
Nc1ccc(S(=O)(=O)Nc2nccs2)cc1,10.5%,
C[C@H](N)[C@H](O)c1cccc(O)c1,6.15%,
C[C@@H](O)[C@H](N)C(=O)O,14.9% [at 19.7 µM],
CN1CCOC(c2ccccc2)c2ccccc2C1 (centres undefined),-18.5%,
CC(=O)NC(Cc1ccccc1)C(=O)O (centres undefined),-5.41%,
Cc1cc(CC(=O)O)n(C)c1C(=O)c1ccc(Cl)cc1,8.08%,
NC1CCN(c2cccc(Cl)n2)CC1,-12.8%,
O=Cc1ccccc1C=O,-9.3%,
CC(O)COc1ccccc1 (centres undefined),7.95%,
COc1ccccc1O,20.8% [at 116 µM],
CC1(C)Oc2ccc(C#N)cc2[C@@H](N2CCCC2=O)[C@@H]1O,7.53%,
CCN(CC)C(=O)Nc1ccc(OCC(O)CNC(C)(C)C)c(C(C)=O)c1 (centres undefined),19.9%,
CC(C)(C(=O)O)c1ccc(C(O)CCCN2CCC(C(O)(c3ccccc3)c3ccccc3)CC2)cc1 (centres undefined),23.1%,
CCCCCCCCCCCCOS(=O)(=O)O,-2.15%,
NCCNCCNCCNCCN,-3.79% [at 11.5 µM],
Cc1cc2c(cc1S(N)(=O)=O)S(=O)(=O)CCC2,14.5%,
CNCC(O)c1ccc(O)c(O)c1 (centres undefined),-3.21%,
NC(=O)c1ncn([C@@H]2O[C@H](CO)[C@@H](O)[C@H]2O)c1N,2.67%,
COc1cc(C)c(Cc2cnc(N)nc2N)cc1OC,-18.2%,

Compound,"activity change, negative = cytotoxic",Potency
C[C@H](NC(CCc1ccccc1)C(=O)O)C(=O)N1CCC[C@H]1C(=O)O (some centres undefined),1.45%,
CCN(CC)CCNC(C(=O)OCCC(C)C)c1ccccc1 (centres undefined),-9.2%,
NC(=O)NNc1ccccc1,-1.19%,
CC[C@H]1CN2CCc3cc(OC)c(OC)cc3[C@@H]2C[C@@H]1C[C@H]1NCCc2cc(OC)c(OC)cc21,,0.347 µM (active)
Cc1cc2nc3c(=O)[nH]c(=O)nc-3n(C[C@H](O)[C@H](O)[C@H](O)CO)c2cc1C,11.8% [at 19.7 µM],
O=C(O)c1ccccc1-c1ccc(C(F)(F)F)cc1,11.8%,
CC1=C(CC(=O)O)c2cc(F)ccc2/C1=C\c1ccc(S(C)(=O)=O)cc1,3.8%,
Cc1ccc(C(C)C)cc2c(C)ccc1-2,14.8%,
O=C1Nc2ccc(Cl)cc2[C@@](C#CC2CC2)(C(F)(F)F)O1,,27.6 µM (active)
O=S(=O)(O)NC1CCCCC1,15.5%,
CN(N=O)C(=O)N[C@@H]1[C@@H](O)[C@H](O)[C@@H](CO)O[C@@H]1O,4.07%,
C[C@H]1O[C@H](O[C@H]2[C@H](O)[C@@H](O)[C@@H](O[C@H]3[C@H](O)[C@@H](O)[C@H](O)O[C@@H]3CO)O[C@@H]2CO)[C@H](O)[C@@H](O)[C@@H]1N[C@H]1C=C(CO)[C@@H](O)[C@H](O)[C@H]1O,-12.9%,
COc1ccc2cc1Oc1ccc(cc1)C[C@H]1c3c(cc4c(c3Oc3cc5c(cc3OC)CCN(C)[C@@H]5C2)OCO4)CCN1C,,15.5 µM (active)
COc1ccc2cc1Oc1cc3c(cc1OC)CC[N+](C)(C)[C@H]3Cc1ccc(cc1)Oc1c(OC)c(OC)cc3c1[C@@H](C2)[N+](C)(C)CC3,6.61%,
O=C1O[C@H](CO)[C@@H](O)[C@H](O)[C@H]1O,10.3%,
Oc1ccc(C(O)CNCCCCCCNCC(O)c2ccc(O)c(O)c2)cc1O (centres undefined),21.6%,
CC1=C(/C=C/C(C)=C/C=C/C(C)=C/C(=O)O)C(C)(C)CCC1,,0.0309 µM (active)
CC1(C)CO[C@@H](CC(=O)O)CN1,12.3%,
O=C(O)COc1nn(Cc2ccccc2)c2ccccc12,-3.29%,
